# Results reported in the supplement of paper PMC12808144.
# System: Mel-DCC-11-R
# Experiment: cell viability relative to DMSO control (fraction of DMSO control); higher = less cytotoxic, active = 0.8 or less
# Conditions: 1 µM; 120 h; vemurafenib co-treatment 0 µM
# Description: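 Same 315-drug TargetMol library at 1 µM in duplicate, 120 h, ATPlite luminescence normalised to DMSO controls, on the vemurafenib-resistant subline Mel-DCC-11-R cultured alone or with 8 µM vemurafenib co-treatment (Mel-DCC-11-R + V).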
row,SMILES,cell viability
1,C/C(=C\c1csc(C)n1)[C@@H]1C[C@@H]2O[C@]2(C)CCC[C@H](C)[C@H](O)[C@@H](C)C(=O)C(C)(C)[C@@H](O)CC(=O)N1 [Ixabepilone],0.67 (active)
2,CC[C@@]1(O)C(=O)OCc2c1cc1n(c2=O)Cc2cc3cc(O)ccc3nc2-1 [10-Hydroxycamptothecin],0.478 (active)
3,CC(=O)O[C@]1(C(C)=O)CC[C@H]2[C@@H]3C=C(C)C4=CC(=O)CC[C@]4(C)[C@H]3CC[C@@]21C [Megestrol acetate],1.13 (inactive)
4,N#Cc1ccnc(N2C(=O)CC[C@H]2C(=O)N(c2cncc(F)c2)[C@H](C(=O)NC2CC(F)(F)C2)c2ccccc2Cl)c1 [Ivosidenib],1.25 (inactive)
5,COc1ccc(/C=C\c2cc(OC)c(OC)c(OC)c2)cc1OP(=O)([O-])[O-].[Na+].[Na+] [Fosbretabulin Disodium],0.57 (active)
6,COc1ccc(-c2cc(=S)ss2)cc1 [Anethole trithione],1.04 (inactive)
7,COc1cc(NS(C)(=O)=O)ccc1Nc1c2ccccc2nc2ccccc12 [Amsacrine],1.06 (inactive)
8,NCCNc1ccc(NCCN)c2c1C(=O)c1ccncc1C2=O.O=C(O)/C=C\C(=O)O.O=C(O)/C=C\C(=O)O [Pixantrone dimaleate],1.62 (inactive)
9,CC(C)CN(C[C@@H](O)[C@H](Cc1ccccc1)NC(=O)O[C@H]1CCOC1)S(=O)(=O)c1ccc(N)cc1 [Amprenavir],0.854 (inactive)
10,CO[C@@]12[C@H](COC(N)=O)C3=C(C(=O)C(C)=C(N)C3=O)N1C[C@@H]1N[C@@H]12 [Mitomycin C],1.6 (inactive)
11,CCN(CC)CCNC(=O)c1c(C)[nH]c(/C=C2\C(=O)Nc3ccc(F)cc32)c1C [Sunitinib],1.16 (inactive)
12,COc1cc([C@@H]2c3cc4c(cc3[C@@H](O[C@@H]3O[C@@H]5CO[C@@H](c6cccs6)O[C@H]5[C@H](O)[C@H]3O)[C@H]3COC(=O)[C@H]23)OCO4)cc(OC)c1O [Teniposide],1.39 (inactive)
13,C#Cc1cccc(Nc2ncnc3cc4c(cc23)OCCOCCOCCO4)c1 [Icotinib],1.1 (inactive)
14,O=C(/C=C/c1ccc(O)cc1)c1ccc(O)cc1O [Isoliquiritigenin],0.834 (inactive)
15,O=C1CCC(N2C(=O)c3ccccc3C2=O)C(=O)N1 (stereo not given) [Thalidomide],0.897 (inactive)
16,Nc1ccccc1NC(=O)c1ccc(CNC(=O)OCc2cccnc2)cc1 [Entinostat],0.989 (inactive)
17,COc1ccc2cc1Oc1ccc(cc1)C[C@H]1c3cc(c(OC)cc3CCN1C)Oc1c(OC)c(OC)cc3c1[C@H](C2)N(C)CC3 [Tetrandrine],0.886 (inactive)
18,O=C(Nc1c(Cl)cncc1Cl)c1ccc(OC(F)F)c(OCC2CC2)c1 [Roflumilast],1.15 (inactive)
19,CCc1c2c(nc3ccc(OC(=O)N4CCC(N5CCCCC5)CC4)cc13)-c1cc3c(c(=O)n1C2)COC(=O)[C@]3(O)CC [Irinotecan],0.98 (inactive)
20,O=c1[nH]c(=O)n([C@H]2C[C@H](O)[C@@H](CO)O2)cc1C(F)(F)F [Trifluridine],1.24 (inactive)

# Same assay, conditions: 1 µM; 120 h; vemurafenib co-treatment 8 µM
row,SMILES,cell viability
1,C/C(=C\c1csc(C)n1)[C@@H]1C[C@@H]2O[C@]2(C)CCC[C@H](C)[C@H](O)[C@@H](C)C(=O)C(C)(C)[C@@H](O)CC(=O)N1 [Ixabepilone],0.377 (active)
2,CC[C@@]1(O)C(=O)OCc2c1cc1n(c2=O)Cc2cc3cc(O)ccc3nc2-1 [10-Hydroxycamptothecin],0.249 (active)
3,CC(=O)O[C@]1(C(C)=O)CC[C@H]2[C@@H]3C=C(C)C4=CC(=O)CC[C@]4(C)[C@H]3CC[C@@]21C [Megestrol acetate],1 (inactive)
4,N#Cc1ccnc(N2C(=O)CC[C@H]2C(=O)N(c2cncc(F)c2)[C@H](C(=O)NC2CC(F)(F)C2)c2ccccc2Cl)c1 [Ivosidenib],1.06 (inactive)
5,COc1ccc(/C=C\c2cc(OC)c(OC)c(OC)c2)cc1OP(=O)([O-])[O-].[Na+].[Na+] [Fosbretabulin Disodium],0.421 (active)
6,COc1ccc(-c2cc(=S)ss2)cc1 [Anethole trithione],1.13 (inactive)
7,COc1cc(NS(C)(=O)=O)ccc1Nc1c2ccccc2nc2ccccc12 [Amsacrine],0.539 (active)
8,NCCNc1ccc(NCCN)c2c1C(=O)c1ccncc1C2=O.O=C(O)/C=C\C(=O)O.O=C(O)/C=C\C(=O)O [Pixantrone dimaleate],0.868 (inactive)
9,CC(C)CN(C[C@@H](O)[C@H](Cc1ccccc1)NC(=O)O[C@H]1CCOC1)S(=O)(=O)c1ccc(N)cc1 [Amprenavir],0.833 (inactive)
10,CO[C@@]12[C@H](COC(N)=O)C3=C(C(=O)C(C)=C(N)C3=O)N1C[C@@H]1N[C@@H]12 [Mitomycin C],0.859 (inactive)
11,CCN(CC)CCNC(=O)c1c(C)[nH]c(/C=C2\C(=O)Nc3ccc(F)cc32)c1C [Sunitinib],0.564 (active)
12,COc1cc([C@@H]2c3cc4c(cc3[C@@H](O[C@@H]3O[C@@H]5CO[C@@H](c6cccs6)O[C@H]5[C@H](O)[C@H]3O)[C@H]3COC(=O)[C@H]23)OCO4)cc(OC)c1O [Teniposide],0.638 (active)
13,C#Cc1cccc(Nc2ncnc3cc4c(cc23)OCCOCCOCCO4)c1 [Icotinib],0.849 (inactive)
14,O=C(/C=C/c1ccc(O)cc1)c1ccc(O)cc1O [Isoliquiritigenin],1.02 (inactive)
15,O=C1CCC(N2C(=O)c3ccccc3C2=O)C(=O)N1 (stereo not given) [Thalidomide],0.589 (active)
16,Nc1ccccc1NC(=O)c1ccc(CNC(=O)OCc2cccnc2)cc1 [Entinostat],1.01 (inactive)
17,COc1ccc2cc1Oc1ccc(cc1)C[C@H]1c3cc(c(OC)cc3CCN1C)Oc1c(OC)c(OC)cc3c1[C@H](C2)N(C)CC3 [Tetrandrine],1.05 (inactive)
18,O=C(Nc1c(Cl)cncc1Cl)c1ccc(OC(F)F)c(OCC2CC2)c1 [Roflumilast],1.31 (inactive)
19,CCc1c2c(nc3ccc(OC(=O)N4CCC(N5CCCCC5)CC4)cc13)-c1cc3c(c(=O)n1C2)COC(=O)[C@]3(O)CC [Irinotecan],0.694 (active)
20,O=c1[nH]c(=O)n([C@H]2C[C@H](O)[C@@H](CO)O2)cc1C(F)(F)F [Trifluridine],1.06 (inactive)
